Several values for one entry are separate records, joined by “and”; a condition that tells them apart may be missing. Equal entries are not always repeated. Activity calls are given as the source filed them.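 Rule for the calls, unless noted: active = thallium flux through the channel raised or lowered by more than 3 SD from vehicle-only wells, actives on both sides; inactive = the rest.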
Tests used:
[1] = liver-stage malaria parasite growth inhibition, primary screen, cell-based, HepG2, luciferase luminescence, HepG2 viability (AID 624349; in the data active = parasite load remaining mostly below about 12%, no sharp cut-off; inactive = mostly above about 10%;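 note: 100% = mean of DMSO negative control wells on the same plate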); conditions: P. berghei liver stage in HepG2, luciferase luminescence, concentration not given here; parasite load remaining: stronger effect = lower value; viability: measured here: HepG2 viability without parasites
[2] = Cy5 fluorescence interference with SSB-bound oligo, artefact control for HCV NS3 helicase inhibitor project, biochemical, NIH Clinical Collection, E. coli SSB (AID 743268; call rule not given here)
[3] = tested on: Hepatitis C virus NS3 helicase; experiment: HCV NS3 helicase inhibitors, primary screen, biochemical, fluorescence polarization, NIH Clinical Collection (AID 743270; call rule not given here); conditions: NS3 helicase binding to Cy5-dT15 DNA, stronger effect = higher value, concentration not given here
[4] = target: Single-stranded DNA-binding protein (Escherichia coli (strain K12)) (UniProt P0AGE0); experiment: E. coli SSB displacement from DNA, counter-screen for HCV NS3 helicase inhibitor project, biochemical, fluorescence polarization, NIH Clinical Collection (AID 743271; in the data active = inhibition above about 28%); conditions: stronger effect = higher value, concentration not given here
[5] = fluorescence interference in NS3h assay format, artefact control for HCV NS3 helicase inhibitor project, biochemical, NIH Clinical Collection (AID 743272; call rule not given here;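 note: HCV NS3 helicase with a Cy5 labelled single stranded DNA probe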); conditions: fluorescence interference counterscreen, stronger effect = lower value
[6] = tested on: Neuropilin-2 / VEGF-C interaction (human); experiment: inhibitors of NRP2–VEGF-C binding, biochemical, microplate binding format, z-score (AID 743281; call rule not given here); conditions: microplate NRP2/VEGF-C binding assay; stronger effect = lower value
[7] = modulation of C. elegans fzo-1 (AID 1259413; call rule not given here;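 note: fzo-1 mutant C. elegans worms in liquid wells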); conditions: C. elegans fzo-1 modulator screen, mean read-out; stronger effect = higher value
[8] = differential killing of epithelial or mesenchymal cells, primary screen, imaging, PC-3E GFP, TEM4-18 mCherry, co-culture (AID 1345086;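 active = compounds killing one labelled cell type while sparing the other, by normalised counts and ratio limits, not self-fluorescent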;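 note: cells exposed to compound for 72 h before imaging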;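 for red/green cell ratio (normalised): normalised mesenchymal count divided by normalised epithelial count so high means epithelial killing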); conditions: imaging cell counts, at 1 µM
[9] = sensitizers of A549 cells to miR-34 induction, primary screen, imaging, A549 dox-inducible miR-34, nuclei and caspase counts (AID 1347080;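 active = compounds whose cell count with miR-34 switched on is under 0.7 times the count with it off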); conditions: A549 miR-34 inducible, Hoechst nuclei count, 48 h
F380Y = experiment: modulators of BK channel variants, profiling panel, selectivity assay, cell-based, U2OS BacMam, thallium flux, beta subunits (AID 1259406); conditions: at 30 µM;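 note: initial slope of Thallos dye fluorescence rise after thallium is added; log ratio against the mean of 0.3% DMSO vehicle wells on the same plate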
F380Y/beta1 = experiment: as above; conditions: at 30 µM
F380Y/beta2Delta = experiment: as above; conditions: at 30 µM
F380Y/beta4 = experiment: as above; conditions: at 30 µM
[10] = target: Calcium-activated potassium channel subunit alpha-1 (Homo sapiens) + Leucine-rich repeat-containing protein 26 (Homo sapiens) (UniProt Q12791+Q2I0M4); experiment: as above; conditions: F380Y/Slo1WT/gamma1, at 30 µM
Sequence of Calcium-activated potassium channel subunit alpha-1 (Homo sapiens) + Leucine-rich repeat-containing protein 26 (Homo sapiens) (Q2I0M4 whole entry, looked up, one chain of several): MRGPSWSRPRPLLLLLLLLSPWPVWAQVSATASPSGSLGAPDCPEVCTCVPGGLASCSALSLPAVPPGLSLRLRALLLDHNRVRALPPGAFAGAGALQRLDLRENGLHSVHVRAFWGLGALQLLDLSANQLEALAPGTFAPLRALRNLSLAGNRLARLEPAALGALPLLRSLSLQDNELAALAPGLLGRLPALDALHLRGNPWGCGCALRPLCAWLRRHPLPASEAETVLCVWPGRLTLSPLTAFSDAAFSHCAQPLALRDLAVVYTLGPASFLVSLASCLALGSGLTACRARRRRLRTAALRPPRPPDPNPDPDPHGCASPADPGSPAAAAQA

R275C = experiment: as above; conditions: at 30 µM
R275C/beta1 = experiment: as above; conditions: at 30 µM
R275C/beta2Delta = experiment: as above; conditions: at 30 µM
R275C/beta4 = experiment: as above; conditions: at 30 µM
R275C/Slo1WT/beta2 = experiment: as above; conditions: at 30 µM
[11] = measured here: relative caspase fold change +Dox/-Dox
[12] = measured here: total cells with miR-34 induction, stronger effect = lower value
[13] = measured here: total cells without miR-34 induction

CCN(C(C)=O)c1cccc(-c2ccnc3c(C#N)cnn23)c1
10600: cell count [9, 13]
1.22: normalised cell number ([8]; measured here: mesenchymal TEM4-18 mCherry cell survival)
71%: viability [1]
1.13: fold change [9, 11]
inactive: parasite load remaining [1] 67.8% | fluorescence ratio [2] 0.96 | inhibition [3] -1.97% | inhibition [4] -3.54% | fluorescence ratio [5] 0.98 | z-score [6] -0.583 | mean signal [7] 228 | red/green cell ratio (normalised) ([8]; actives lie on both sides) 1.11 | fold change ([9]; stronger effect = lower value) 0.85
8990: cell count [9, 12]
1.1: normalised cell number ([8]; measured here: epithelial PC-3E GFP cell survival)

C[C@]12CCC(=O)C=C1CC[C@@H]1[C@@H]2CC[C@@]2(C)[C@H]1CC[C@]2(C)O
78%: viability [1]
active: log fold change Tl+ flux (F380Y/beta4) -0.105
inactive: parasite load remaining [1] 82.1% | fluorescence ratio [2] 1.03 | inhibition [3] 0.4% | inhibition [4] -2.41% | fluorescence ratio [5] 0.97 | log fold change Tl+ flux (F380Y) -0.0714 | log fold change Tl+ flux (F380Y/beta1) 0.0212 | log fold change Tl+ flux (F380Y/beta2Delta) -0.0632 | log fold change Tl+ flux [10] 0.0144 | log fold change Tl+ flux (R275C) -0.0155 | log fold change Tl+ flux (R275C/beta1) 0.014 | log fold change Tl+ flux (R275C/beta2Delta) 0.0131 | log fold change Tl+ flux (R275C/beta4) 0.00989 | log fold change Tl+ flux (R275C/Slo1WT/beta2) -0.0244

NC(=NCc1ccc(Cl)cc1)SCCCc1cnc[nH]1
63.6%: viability [1]
9480 and 8280: cell count [9, 13]
inactive: parasite load remaining [1] 42% | fluorescence ratio [2] 0.97 | inhibition [3] -2.84% | inhibition [4] 0.39% | fluorescence ratio [5] 0.97 | z-score [6] -0.336 | mean signal [7] 232 | fold change ([9]; stronger effect = lower value) 0.914 | fold change ([9]; stronger effect = lower value, cell number ratio, induced over uninduced) 0.963
8670 and 7970: cell count [9, 12]
0.654 and 0.836: fold change [9, 11]

C[C@]12CC(=CO)C(=O)C[C@@H]1CC[C@@H]1[C@@H]2CC[C@@]2(C)[C@H]1CC[C@]2(C)O
66.1%: viability [1]
active: log fold change Tl+ flux (F380Y) 0.111 | log fold change Tl+ flux (F380Y/beta1) 0.204 | log fold change Tl+ flux (F380Y/beta2Delta) 0.171 | log fold change Tl+ flux (F380Y/beta4) 0.113 | log fold change Tl+ flux [10] 0.208 | log fold change Tl+ flux (R275C/beta1) 0.301 | log fold change Tl+ flux (R275C/beta2Delta) 0.261 | log fold change Tl+ flux (R275C/beta4) 0.148
inactive: parasite load remaining [1] 62.4% | fluorescence ratio [2] 1.04 | inhibition [3] 5.15% | inhibition [4] 3.75% | fluorescence ratio [5] 1.01 | log fold change Tl+ flux (R275C) 0.0626 | log fold change Tl+ flux (R275C/Slo1WT/beta2) 0.0227

CN1CC[C@@]23CCCC[C@@H]2[C@@H]1Cc1ccc(O)cc13
inactive: parasite load remaining [1] 97.8% | fluorescence ratio [2] 0.99 | inhibition [3] -1.98% | inhibition [4] -3.18% | fluorescence ratio [5] 0.91 | z-score [6] -0.569 | mean signal [7] 229 | log fold change Tl+ flux (F380Y) 0.0229 | log fold change Tl+ flux (F380Y/beta2Delta) 0.00585 | log fold change Tl+ flux [10] 0.0222 | log fold change Tl+ flux (R275C) 0.00894 | log fold change Tl+ flux (R275C/beta1) 0.0266 | log fold change Tl+ flux (R275C/beta2Delta) 0.00635
68.2%: viability [1]

COc1ccc(CCN)cc1OC
7830: cell count [9, 13]
8740: cell count [9, 12]
inactive: parasite load remaining [1] 69.1% | fluorescence ratio [2] 0.93 | inhibition [3] -0.22% | inhibition [4] 5.91% | fluorescence ratio [5] 0.92 | z-score [6] -0.441 | mean signal [7] 274 | fold change ([9]; stronger effect = lower value) 1.12 | log fold change Tl+ flux (F380Y) -0.0565 | log fold change Tl+ flux (F380Y/beta1) 0.00413 | log fold change Tl+ flux (F380Y/beta2Delta) -0.0175 | log fold change Tl+ flux (F380Y/beta4) -0.0433 | log fold change Tl+ flux [10] -0.00222 | log fold change Tl+ flux (R275C) -0.00436 | log fold change Tl+ flux (R275C/beta1) -0.0128 | log fold change Tl+ flux (R275C/beta2Delta) -0.00532 | log fold change Tl+ flux (R275C/beta4) -0.0169 | log fold change Tl+ flux (R275C/Slo1WT/beta2) -0.0122
72%: viability [1]
0.533: fold change [9, 11]

— PubChem BioAssay
